# Many of the other results were omitted from the sample, so hits are more common in it than they were.
# Methyltransferases: Primary Screen for Target Class Profiling of Small Molecule Inhibitors of Methyltransferases. calls only at 40 µM. AID 1745853, 2022. hit rate 3.9% among 25,000. purified enzyme, MTase-Glo SAH luminescence; active compounds read low; call rule not given here
#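 Each enzyme was assayed with SAM and its substrate. SAH formation detected by MTase-Glo luminescence; single-point 40 uM screen[…].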
# MTase-Glo counter: Counterscreen for Target Class Profiling of Small Molecule Inhibitors of Methyltransferases; shares compounds with Methyltransferases; MTase-Glo coupled enzymes, SAH conversion luminescence, no MTase; Potency, µM (series often up to 57.3 µM), inactives show at the top dose activity change, negative = inhibition, hits mostly inhibitors; hit rate 6% among 180; AID 1745851, 2022; active = well fitted inhibition curve with a large enough effect; note: potency is the fitted concentration of half-maximal effect
# The depositor's hits bear a star; i = inactive; ? = inconclusive; + = active, no number; ! = not confirmed by another sample; [ ] = remark or other dose. % is set by controls: 0 for no effect and ±100 for the full control effect.
SMILES,Methyltransferases,others
O=C(CCCc1nnc2n3nc(-c4ccccc4)nc3c3ccccc3n12)NCCc1ccccc1,i,
Cc1cc(C)cc(Nc2nc(C)cc(=O)n2CC(=O)Nc2cccc(C(F)(F)F)c2)c1,i,
O=C(O)Cc1cn([C@@H]2O[C@H](CO)[C@@H](O)[C@H](O)[C@H]2O[C@@H]2O[C@H](CO)[C@@H](O)[C@H](O)[C@H]2O)c2ccccc12,i,
CCN1C(=O)c2ccccc2C1Nc1ccc(OCCN2CCCCC2)cc1 (configuration not stated),+,
CC(C)CCNC(=O)C1(C)Cn2c(cc3ccccc32)C(=O)N1Cc1ccccc1Cl (configuration not stated),i,
CC(C)CNC(=O)c1ccc2c(=O)n(C(C)C)c3nn(CC(=O)c4ccc(Cl)cc4)c(=O)n3c2c1,i,
O=C(Cn1c(=O)oc2cc(S(=O)(=O)N3CCCC3)ccc21)Nc1cc(F)ccc1F,i,
Cc1cc(NS(=O)(=O)c2ccc3[nH]c(=O)[nH]c3c2)ccc1Br,i,
COc1ccc(NC(=O)N2CCn3cccc3C2C(C)C)cc1 (configuration not stated),i,
COCCN1C[C@H]2CN(C(=O)C3CCC3)C[C@@]2(C(=O)O)C1,i,
CC1CCC23COC(=O)C2=CC(O)CC3C1(C)CCC1=CC(O)OC1=O (configuration not stated),i,
Cc1cnc(CCNC(=O)c2n[nH]c(=O)c3ccccc23)n1C1CCCCC1,+,MTase-Glo counter=-5.7%
CCCn1c(=O)c2ccc(C(=O)NC3CCCC3)cc2n2c(=O)n(CC(=O)c3ccc(F)cc3F)nc12,i,
CCCn1c(=O)c2ccc(C(=O)NC(C)CC)cc2n2c(=O)n(Cc3ccc(F)cc3)nc12 (configuration not stated),i,
Cc1ccccc1-n1c(Cn2nc(-c3cccc(O)c3)c3c(N)ncnc32)nc2cccc(C)c2c1=O,+,
CCOc1ccc(CN2C(=O)c3cc4ccccc4n3CC2(C)C(=O)NCCC(C)C)cc1OC (configuration not stated),i,
O=C(NCCc1ccccc1)c1cc(-c2ccc(F)cc2)nc2n[nH]c(-c3ccccc3)c12,i,
CCCCS(=O)(=O)N1CCC(c2nnc(Cn3cncn3)n2C)CC1,i,
COCc1nc2nc(-c3ccccc3)c(-c3ccc(O)c(F)c3)cc2n1C,+,MTase-Glo counter=-5.8%[85.7 µM]
CS(=O)(=O)N1CCc2c(-c3cnc(N)nc3)nc(N3CCOCC3)nc21,i,
Cc1cc(C)c2[nH]c(CN3CCC(N)C3)cc(=O)c2c1 (configuration not stated),i,
CC1CCCN1C(=O)c1cc(-c2ccc(C(F)(F)F)cc2)nc2c1cnn2C (configuration not stated),i,
COc1ccccc1CCC(=O)N1CCCC(c2[nH]ccc2C(N)=O)C1 (configuration not stated),i,
Cc1ccc2nc(N)[nH]c(=O)c2c1Sc1ccncc1,+,
CC1=C(C(=O)OC2OC(COC3OC(CO)C(O)C(O)C3O)C(O)C(O)C2O)C(C)(C)CCC1 (configuration not stated),i,
SMILES,Methyltransferases,others
CCn1cc(-c2ccnc3[nH]c(-c4cccc(CN(C)C)c4)cc23)c(-c2ccc(NC(=O)N(C)C)cc2)n1,+,
OC[C@@]1(O)CO[C@H](OC[C@H]2O[C@@H](OCCc3ccccc3)[C@H](O)[C@@H](O)[C@@H]2O)[C@@H]1O,i,
COc1cc(F)ccc1-c1cc(-c2ccc(=O)[nH]c2)c2cncn2c1,+,MTase-Glo counter=?
CC(C)NCC(O)c1ccc(O)c(O)c1 (configuration not stated),i,
CNc1cc(C2CC(NC(=O)COc3ccc(Cl)cc3C)C2)nc(N)n1 (configuration not stated),+,MTase-Glo counter=2.7µM*
Cn1cnc(S(=O)(=O)N2C[C@@H](Oc3ccccc3)C[C@H]2C(=O)N2CCOCC2)c1,i,
Cc1ccc(NC(=O)Cn2c(=O)oc3cc(S(=O)(=O)N4CCCC4)ccc32)c(C)c1,i,
CC(C)CCn1c(=O)c2ccc(C(=O)NCC(C)C)cc2n2c(=O)n(CC(=O)Nc3ccccc3)nc12,i,
CC12CC(c3ccoc3)OC(=O)C1CCC1(C)C2CCC(O)C1(C)O (configuration not stated),i,

# Screening data deposited in PubChem by National Center for Advancing Translational Sciences (NCATS).
